Legend:
Assay in all cases: PBM binding z-score (relative to random genomic background probes); higher = stronger binding; sequences stand for … in GC…GCGATTGACAGCGTAGAATGAAGG
[1] = system: FXR:RXRa (NR concentration 270 nM, RXRa partner concentration 90 nM)
How it was run: (§1)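 Binding buffer was PBS pH 7.4 with 2% milk, 0.02% Triton X-100, 1 mM DTT, 0.2 mg/mL BSA and 0.4 mg/ml salmon testes DNA. In it, ligand-free nuclear receptor dimers were incubated 1 h on custom Agilent 4×180K protein-binding microarrays carrying double-stranded probes. Antibodies against each partner (one per run) detected binding, and z-scores were calculated against random background probes after regression normalization of scanned fluorescence.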

[2] = system: LXRa:RXRa (NR concentration 270 nM, RXRa partner concentration 90 nM)
How it was run: as §1

[3] = system: LXRa homodimer (NR concentration 270 nM)
How it was run: as §1

[4] = system: LXRb:RXRa (NR concentration 270 nM, RXRa partner concentration 90 nM)
How it was run: as §1

[5] = system: LXRb homodimer (NR concentration 270 nM)
How it was run: as §1

[6] = system: PPARa:RXRa (NR concentration 270 nM, RXRa partner concentration 90 nM)
How it was run: as §1

[7] = system: PPARg:RXRa (NR concentration 180 nM, RXRa partner concentration 90 nM)
How it was run: as §1

[8] = system: PPARg:RXRa 270nM:90nM, anti-RXR (NR concentration 270 nM, RXRa partner concentration 90 nM)
How it was run: as §1

[9] = system: PPARg:RXRa 30nM:10nM, anti-RXR (NR concentration 30 nM, RXRa partner concentration 10 nM)
How it was run: as §1

[10] = system: PPARg:RXRa 90nM:30nM, anti-RXR (NR concentration 90 nM, RXRa partner concentration 30 nM)
How it was run: as §1

[11] = system: PPARg:RXRa DBDmut IVT, anti-RXR (DBD mutation: RXRa K156A/R161A, NR concentration 270 nM, RXRa partner concentration 90 nM)
How it was run: as §1

[12] = system: PPARg:RXRa IVT, anti-PPARg (NR concentration 270 nM, RXRa partner concentration 90 nM)
How it was run: as §1

[13] = system: PPARg DBDmut:RXRa IVT, anti-PPARg (DBD mutation: PPARg1 K132A/R137A, NR concentration 270 nM, RXRa partner concentration 90 nM)
How it was run: as §1

[14] = system: PPARg DBDmut IVT, anti-PPARg (DBD mutation: PPARg1 K132A/R137A, NR concentration 270 nM)
How it was run: as §1

[15] = system: PPARg homodimer (NR concentration 180 nM)
How it was run: as §1

[16] = system: PXR:RXRa (NR concentration 270 nM, RXRa partner concentration 90 nM)
How it was run: as §1

[17] = system: PXR homodimer (NR concentration 270 nM)
How it was run: as §1

[18] = system: RARa:RXR (NR concentration 270 nM, RXRa partner concentration 90 nM)
How it was run: as §1

[19] = system: RARa homodimer (NR concentration 270 nM)
How it was run: as §1

[20] = system: RARb:RXRa (NR concentration 270 nM, RXRa partner concentration 90 nM)
How it was run: as §1

Sequence | PBM binding z-score [1] | PBM binding z-score [2] | PBM binding z-score [3] | PBM binding z-score [4] | PBM binding z-score [5] | PBM binding z-score [6] | PBM binding z-score [7] | PBM binding z-score [8] | PBM binding z-score [9] | PBM binding z-score [10] | PBM binding z-score [11] | PBM binding z-score [12] | PBM binding z-score [13] | PBM binding z-score [14] | PBM binding z-score [15] | PBM binding z-score [16] | PBM binding z-score [17] | PBM binding z-score [18] | PBM binding z-score [19] | PBM binding z-score [20]
CCTACTGAGCCACGAAAGGTCATTGATTCAGTGA | 3.68 | 5.05 | 5.31 | 4.22 | 1.09 | 4.21 | 1.27 | 2.77 | 0.973 | 1.93 | 0.983 | 1.29 | -0.156 | 0.271 | 3.9 | 5.33 | 2.61 | 5.69 | 3.37 | 3.95
ATCTCTAGGTAACCAAGTTCAGTTAATGCCGAAC | 0.988 | 1.26 | 1.38 | 1.11 | 0.875 | 1.31 | 0.806 | 1.1 | 0.448 | 0.659 | 3.71 | 3.16 | 2.02 | 1.26 | 1.12 | 2.19 | 2.39 | 1.24 | 1.3 | 1.18
CCTTACGGGTCACGAGGTGATAGCACGACGAGCG | 6.73 | 4.27 | -0.242 | 3.42 | -0.279 | 5.82 | 7.42 | 6.5 | 3.14 | 5.75 | 3.97 | 5.24 | 1.17 | 1.06 | 3.17 | 3.69 | -0.0631 | 5.02 | 0.649 | 4.27
TCATATAGGTAAACAGGTGATAGTCCGTAAGTTA | 0.91 | 0.907 | 0.318 | 0.806 | -0.237 | 1.73 | 2.35 | 3.2 | 4.04 | 3.64 | 4.54 | 3.86 | 2.2 | 1.3 | 1.51 | 0.551 | 0.241 | 0.892 | 1.46 | 0.497
TCGAGTAGGTTAGTCGGGGCTTTCAGCCAACATA | -0.154 | -0.116 | -0.783 | -0.0101 | -1.08 | 0.158 | -0.922 | 0.148 | 0.909 | 0.595 | 1.86 | 0.952 | -1.71 | -1.29 | -0.983 | -0.467 | -0.898 | -0.14 | -1.19 | 0.0518
GCATATAGGTAATACCAGGTGAAAGTCCGATTGT | 0.107 | 2.05 | 0.172 | 0.185 | -0.363 | 1.26 | 1.13 | 1.19 | 0.303 | 0.881 | 4.03 | 3.4 | 0.784 | 0.508 | 0.56 | 0.0811 | 0.268 | 1.47 | 0.331 | -0.00831
AGTATGAGGTTATTAAGATCAGGGAATTGCGGTC | 1.55 | 1.75 | 0.568 | 1.52 | 0.578 | 2.12 | 0.776 | 1.12 | 0.453 | 0.816 | 0.549 | 1.51 | 1.49 | 0.314 | 1.11 | 1.5 | 0.942 | 1.55 | 1.05 | 1.4
